Experimental data reported in PubChem BioAssay AID463173 (ICCB-Longwood Screening Facility, Harvard Medical School, 2010).
About 1,700 (3.3%) of roughly 52,000 compounds were called active. Rule as the data show it: active = survival mostly below about 52% (no sharp cut-off); inactive = mostly above about 56%. Shown is part of a subset that was picked to be rich in actives.

Test system: Wild type
Assay: growth inhibition of S. aureus wild type versus tarO mutant, primary screen, teichoic acid synthesis inhibitors, RN4220, OD600 (AID 463173)
Details: S. aureus RN4220 wild type/DeltatarO growth, OD600, 18 h, active compounds read low, screened at 18.75 µg/mL (by protocol)

| Structure (SMILES) | survival |
| --- | --- |
| Cc1ccc(SCc2nc(-c3ccc(C(=O)NCCc4ccc(Cl)cc4)cc3)oc2C)cc1 | -4% (active) |
| Cc1ccc(NC(=O)CN2C(=O)COc3ccc(S(=O)(=O)N4CCCCC4)cc32)cc1N(C)C | 106% (inactive) |
| Cc1noc(C)c1S(=O)(=O)N1CCC(C(=O)N2CCN(c3ccccc3)CC2)CC1 | 128% (inactive) |
| Cc1ccc(NS(=O)(=O)c2ccc3nc(-c4ccccc4)[nH]c3c2)c(Cl)c1 | 60% (inactive) |
| CCOc1ccc(OCC)c(NC(=O)c2cnn(-c3ccc(F)cc3)c2C2CCN(C(=O)OC(C)(C)C)CC2)c1 | 14% (active) |
| CC(=O)Nc1ccc(S(=O)(=O)N2CCC(c3ccncc3)CC2)cc1 | -6% (active) |
| CCOC(=O)c1cnc2c(ccc3ccccc32)c1Nc1ccccc1OC | 69% (inactive) |
| CC(=O)Nc1cccc(C(=O)NCc2ccc3c(c2)CCN3C(=O)c2ccccc2)c1 | 63% (inactive) |
| COc1ccc(C2C(C(=O)Nc3ccccc3)=C(C)Nc3c(C(=O)Nc4ccccc4)cnn32)cc1 (configuration not stated) | 134% (inactive) |
| COC(=O)c1sc2cccc(F)c2c1S(=O)(=O)Nc1cc(C)c(Cl)cc1OC | 85% (inactive) |
| CCN(CC)C(=O)c1sc2c(c1C)c(=O)n(Cc1ccccc1)c(=O)n2Cc1ccc(Cl)cc1 | 73% (inactive) |
| O=C(Cn1c(-c2cccs2)cc2ccccc21)NCCCN1CCN(c2ccc(F)cc2)CC1 | 136% (inactive) |
| CCc1ccc(NS(=O)(=O)c2ccc(C(=O)N(C)C)s2)cc1 | 64% (inactive) |
| CCc1ccc(NC(=O)Cc2c(C(=O)O)c(C)cn2C)cc1 | 76% (inactive) |
| CC(C)(C)c1cn2ccc3ccccc3c2n1 | 113% (inactive) |
| COc1ccc(S(=O)(=O)c2cc3cc(OC)ccc3oc2=O)cc1 | 76% (inactive) |
| COc1cc2c(cc1NC(=O)C(C)Oc1ccccc1)oc1ccccc12 (configuration not stated) | 1% (active) |
| COc1ccccc1C(=O)Nc1ccc2nc(N3CCC(C)CC3)cc(C)c2c1 | 0% (active) |
| CCOC(=O)c1ccccc1NC(=O)c1cc2ccc3cccnc3c2[nH]1 | 121% (inactive) |
| O=C(Nc1ccc(F)c(F)c1)C1CCCN1S(=O)(=O)c1cccc2nsnc12 (configuration not stated) | 77% (inactive) |
| COCCCn1c(=N)c(C(=O)NCc2cccnc2)cc2c(=O)n3cccc(C)c3nc21 | 74% (inactive) |

| Structure (SMILES) | survival |
| --- | --- |
| Cc1c(Cl)cccc1NC(=O)C(=O)NCCc1csc2nc(-c3ccccc3F)nn12 | 1% (active) |
| CCCCCOC(=O)CSc1ncnc2sc3c(c12)CCC(C)C3 (configuration not stated) | -1% (active) |
| Cc1ccccc1NC(=O)c1ccc(F)c(S(=O)(=O)N(C)Cc2ccccc2)c1 | 66% (inactive) |
| Cc1ccccc1CN1CCN(CC(=O)NCc2ccccc2Cl)C1=O | 77% (inactive) |
| CCCSc1oc(-c2cccs2)nc1S(=O)(=O)c1ccc(C)cc1 | 39% (inactive) |
| O=C(NCc1ccccc1Br)c1ccc(-n2cnc3cccnc32)cc1 | 152% (inactive) |
| O=C(Nc1ccc(C(=O)N2CCN(c3ccccc3)CC2)cc1)c1nsc2ccccc12 | -3% (active) |
| Cc1ccc(-c2nc3ccccn3c2Nc2ccccc2C)s1 | 11% (active) |
| O=C(CSc1n[nH]c(-c2ccccc2)n1)NCCCc1ccccc1 | 69% (inactive) |
| Cc1c(NC=O)c(=O)n(-c2ccccc2)n1C | 107% (inactive) |
| Cc1cccc(Cc2c(C)nc3nc(SCC(=O)NCc4ccccc4)nn3c2C)c1 | 71% (inactive) |
| O=C(CSc1ncccn1)NCCC1=CCCCC1 | 112% (inactive) |
| Cc1cccc(NC(=O)Cn2nnc(C(=O)Nc3ccccc3Br)c2N)c1C | 0% (active) |
| COc1ccc2c(c1)c1c(c(=O)n(Cc3ccccc3)c(=O)n1CC(=O)Nc1ccc(C)cc1C)n2C | -4% (active) |
| CCc1ccc(C(=O)c2cn(CC(=O)Nc3cccc(OC)c3)c3ccc(OC)cc3c2=O)cc1 | 77% (inactive) |
| Cc1c2cnn(-c3ccccc3)c(=O)c2c(C)n1C(C)C(=O)NCc1cccc(Br)c1 (configuration not stated) | 71% (inactive) |
| CCc1ccc(C2C(C(=O)Nc3ccccc3C)=C(C)Nc3nc(SCc4cccc(OC)c4)nn32)cc1 (configuration not stated) | 146% (inactive) |
| Cc1c(C(=O)OCc2ccccc2)[nH]c2c1C(=O)CC(c1ccc(Cl)cc1)C2 (configuration not stated) | 99% (inactive) |
| Cc1oc(-c2ccccc2)nc1CSc1nnc(C)n2c1cc1sccc12 | 83% (inactive) |
| Cc1ccc(C(=O)Nc2nnc(S(=O)(=O)N3c4ccccc4CC3C)s2)cc1 (configuration not stated) | 38% (inactive) |
| CCOC(=O)C(CC)n1nc(C)n2c(cc3occc32)c1=O (configuration not stated) | 120% (inactive) |

| Structure (SMILES) | survival |
| --- | --- |
| CCc1ccc(-c2nc3c(c(SCc4ccccc4)n2)Cc2c(CO)cnc(C)c2O3)cc1 | 89% (inactive) |
| COc1ccc(-c2cnc(NCc3ccc(C)cc3)n2C)cc1 | 108% (inactive) |
| CCOc1ccc(-c2c(C)nn3c(C)c(C(=O)Nc4cc(C)cc(C)c4)cnc23)cc1OCC | 133% (inactive) |
| Cc1cccc(N2CCN(C(=O)C3CCN(Cc4nc(-c5ccc(Cl)cc5)oc4C)CC3)CC2)c1C | 47% (inactive) |
| COc1ccc(N2CCN(C(=O)CN(c3cccc(C(F)(F)F)c3)S(C)(=O)=O)CC2)cc1 | 110% (inactive) |
| c1ccc2sc(N3CCN(Cc4nnnn4C4CCCC4)CC3)nc2c1 | 104% (inactive) |
| COc1ccc(C(=O)NCC(c2cccs2)S(=O)(=O)c2ccc(C)cc2)cc1 (configuration not stated) | 143% (inactive) |
| CCSc1nc2ccccc2c(OCc2ccccc2Cl)c1C(=O)OC | 75% (inactive) |
| CCOC(=O)c1ccc2c(c1)[C@@H]1C=CC[C@@H]1[C@H](c1cccc(OC)c1OC)N2 | 0% (active) |
| CCOC(=O)c1cc(-c2ccc(OC)c(S(=O)(=O)NCc3ccccc3Cl)c2)on1 | 79% (inactive) |
| COc1cccc(NC(=O)c2nnn(Cc3cccc(C(F)(F)F)c3)c2N)c1 | 87% (inactive) |
| O=C(CCSCc1ccccc1Cl)N1CCN(c2cccc(Cl)c2)CC1 | 75% (inactive) |
| CCN1CCc2c(sc(NC(=O)CSc3ccccc3)c2-c2nc3ccccc3s2)C1 | -6% (active) |
| CCN(CC)C(=O)c1c(NC(=O)c2ccccc2F)sc2c1CCC(C(C)(C)C)C2 (configuration not stated) | -3% (active) |
| CCCCn1nc(NC(=O)c2cccc(Cl)c2)c2cc3ccccc3nc21 | 86% (inactive) |
| COc1cc(C(=O)Nc2c(C(=O)Nc3ccccc3F)oc3ccccc23)cc(OC)c1OC | 68% (inactive) |
| COc1cccc(CNC(=O)c2cc(C)nc3c2c(C)nn3-c2cccc(F)c2)c1 | 131% (inactive) |
| O=C(CSc1nc(-c2ccc(F)cc2)[nH]c1-c1ccccc1)Nc1ccccc1 | 70% (inactive) |
| CCC(C(=O)Nc1cccc(C#N)c1)n1nc(-c2ccccc2)ccc1=O (configuration not stated) | 79% (inactive) |
| Cc1ccc(C2=Nc3ccccc3N(CC(=O)Nc3ccccc3F)C(=O)C2)cc1C | 83% (inactive) |
